Growth data for nine compounds are collected here from PubChem BioAssay (NCI).

Test systems include DU-145 prostate; K-562 leukemia; MALME-3M melanoma; MDA-MB-231 breast; RXF 393 renal; SF-268 CNS; SF-539 CNS; UACC-257 melanoma; M14 melanoma; HCT-15 colon; HT29 colon; SNB-75 CNS; SNB-19 CNS; U251 CNS; PC-3 prostate; SK-MEL-5 melanoma; UACC-62 melanoma; LOX IMVI melanoma; SK-MEL-28 melanoma.
Experiment in all cases: NCI-60 one-dose screen, 48 h (100 = growth as untreated, 0 = no growth, -100 = all killed)
Holding throughout (conditions): 10 µM unless noted

Each structure is given as a SMILES string. This is part of a sample that, as a whole, favours compounds with a hit. Of some 83,000 tested, about 20% had one in any assay.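 Each cell line was grown in a 96-well plate and treated with one concentration of compound for 48 hours. Values below 10 were considered active.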 A number with no mark means an inactive call. The source made the active and inactive calls.

For `O=C(C=P(c1ccccc1)(c1ccccc1)c1ccccc1)CCl`, the growth in the test on DU-145 prostate is -36.5% (active); with K-562 leukemia it was -6.42% (active); with MALME-3M melanoma, -69.7% (active); in the test with MDA-MB-231 breast, 16.2%; in the test on RXF 393 renal, -71.1% (active); in the test with SF-268 CNS, -12.2% (active). Also, the growth is -20% (active) with SF-539 CNS; -73.5% (active) in the test on UACC-257 melanoma; -61.5% (active) in the test on M14 melanoma; -18.2% (active) with HCT-15 colon; -54.2% (active) in the test with HT29 colon; 7.49% (active) in the test on SNB-75 CNS. Also, the growth with SNB-19 CNS was 69.1%; in the test with U251 CNS it was 34.7%; with PC-3 prostate, 8.54% (active); in the test on SK-MEL-5 melanoma it was -4.76% (active); with UACC-62 melanoma, -78.3% (active); with LOX IMVI melanoma it was -85.5% (active). The growth in the test on SK-MEL-28 melanoma was -6.08% (active).
Take `CNCCCNc1ccnc2cc(Cl)ccc12`: the growth with DU-145 prostate is -5.31% (active); in the test with K-562 leukemia, 2.22% (active); in the test on MALME-3M melanoma, -90.3% (active); in the test on MDA-MB-231 breast it was -33.8% (active); in the test on RXF 393 renal it was -63.3% (active); with SF-268 CNS, -29.5% (active). For the same compound, the growth was -66.7% (active) with SF-539 CNS; -87.5% (active) in the test on UACC-257 melanoma; -32.6% (active) in the test with M14 melanoma; 6.57% (active) with HCT-15 colon; -33.1% (active) with HT29 colon; -52.8% (active) in the test on SNB-75 CNS. Besides, the growth with SNB-19 CNS was -1.63% (active); in the test with U251 CNS it was 0.589% (active); in the test with PC-3 prostate it was 1.91% (active); in the test on SK-MEL-5 melanoma it was -96.1% (active); with UACC-62 melanoma, -75.2% (active); in the test with LOX IMVI melanoma, -49.8% (active). Further, the growth with SK-MEL-28 melanoma is -96.3% (active).
For the compound `COc1cccc(NC(=O)[C@H](C(C)C)n2c(=O)[nH]c3ccccc3c2=O)c1`, the growth in the test on DU-145 prostate is 107%; in the test on K-562 leukemia it was 90.4%; in the test on MALME-3M melanoma it was 104%; in the test with MDA-MB-231 breast, 107%; with RXF 393 renal, 109%; in the test with SF-268 CNS, 111%. In addition, the growth was 102% in the test on SF-539 CNS; 96.5% in the test with UACC-257 melanoma; 107% in the test with M14 melanoma; 104% in the test with HCT-15 colon; 101% with HT29 colon; 102% with SNB-75 CNS. For the same compound, the growth with SNB-19 CNS was 117%; in the test on U251 CNS, 96.8%; in the test with PC-3 prostate, 95.1%; with SK-MEL-5 melanoma it was 99.2%; with UACC-62 melanoma it was 107%; with LOX IMVI melanoma it was 99.7%. Further, the growth in the test on SK-MEL-28 melanoma is 114%.
`CCOC(=O)C(Nc1ccccc1)C(=O)OCC`: the growth with DU-145 prostate was 122%; in the test on K-562 leukemia it was 92.4%; in the test on MALME-3M melanoma it was 93.2%; in the test on MDA-MB-231 breast, 105%; in the test on RXF 393 renal, 114%; in the test on SF-268 CNS, 122%. The growth is 111% with SF-539 CNS; 112% in the test on UACC-257 melanoma; 103% in the test on M14 melanoma; 98.9% with HCT-15 colon; 106% in the test on HT29 colon; 85% in the test on SNB-75 CNS. For the same compound, the growth with SNB-19 CNS was 105%; in the test with U251 CNS, 109%; with PC-3 prostate, 88.1%; in the test on SK-MEL-5 melanoma it was 102%; in the test on UACC-62 melanoma, 104%; with LOX IMVI melanoma, 93.5%. In the test with SK-MEL-28 melanoma, the growth is 111%.
Regarding `CCOP(=O)(O)OP(=O)(O)OCC`, the growth in the test on DU-145 prostate was 105%; with K-562 leukemia it was 89%; with MALME-3M melanoma, 98.1%; in the test on MDA-MB-231 breast, 112%; in the test with RXF 393 renal, 118%; in the test on SF-268 CNS it was 100%. In addition, the growth in the test on SF-539 CNS is 105%; in the test on UACC-257 melanoma it was 105%; with M14 melanoma, 100%; in the test on HCT-15 colon it was 98.5%; with HT29 colon, 102%; in the test with SNB-75 CNS, 81.3%. The growth in the test with SNB-19 CNS is 106%; in the test on U251 CNS it was 105%; in the test with PC-3 prostate, 104%; with SK-MEL-5 melanoma, 113%; in the test with UACC-62 melanoma, 106%; in the test with LOX IMVI melanoma it was 92.7%. Also, in the test on SK-MEL-28 melanoma, the growth is 108%.
`N#Cc1c(N)c(C(=O)c2ccc3c(c2)OCCO3)n2c1CCCC2`: the growth is 45.2% in the test with DU-145 prostate; 0.198% (active) with K-562 leukemia; -8.49% (active) in the test on MALME-3M melanoma; 52.3% in the test on MDA-MB-231 breast; 31.4% with RXF 393 renal; 36.9% with SF-268 CNS. For the same compound, the growth is 24.2% in the test with SF-539 CNS; 45.9% in the test on UACC-257 melanoma; 19.4% in the test with M14 melanoma; 20.9% with HCT-15 colon; 5.44% (active) in the test with HT29 colon; -1.33% (active) with SNB-75 CNS. The growth in the test with SNB-19 CNS is 53.7%; in the test with U251 CNS, 15.4%; in the test with PC-3 prostate it was 23%; in the test with SK-MEL-5 melanoma it was 22.8%; in the test with UACC-62 melanoma, 38%; with LOX IMVI melanoma, 32.2%. Besides, the growth in the test on SK-MEL-28 melanoma was 44%.
For `Clc1cc(Br)ccc1-c1ccc(CNCC2CCNCC2)o1`, the growth in the test on DU-145 prostate is 62.4%; with K-562 leukemia, 18.9%; with MALME-3M melanoma it was -4.35% (active); in the test with MDA-MB-231 breast, 50.8%; in the test on RXF 393 renal, 64.8%; with SF-268 CNS, 45%. Further, the growth in the test with SF-539 CNS is 29.6%; with UACC-257 melanoma, 79.6%; with M14 melanoma it was 55.2%; with HCT-15 colon, 55.1%; in the test on HT29 colon, 31.7%; in the test with SNB-75 CNS it was 9.93% (active). Moreover, the growth in the test on SNB-19 CNS was 42.1%; in the test with U251 CNS it was 16.9%; in the test with PC-3 prostate it was 54.1%; with SK-MEL-5 melanoma, 61.5%; with UACC-62 melanoma, 59.4%; with LOX IMVI melanoma it was 23.4%. Further, the growth with SK-MEL-28 melanoma was 42.3%.
Regarding `CCNC(=S)N(Cc1ccccc1)Cc1ccccc1`, the growth in the test on DU-145 prostate was 124%; in the test with K-562 leukemia, 100%; in the test with MALME-3M melanoma, 105%; in the test with MDA-MB-231 breast, 116%; with RXF 393 renal, 126%; with SF-268 CNS, 116%. In addition, the growth with SF-539 CNS is 104%; with UACC-257 melanoma, 98.7%; with M14 melanoma it was 108%; in the test with HCT-15 colon it was 111%; with HT29 colon it was 98.8%; in the test with SNB-75 CNS, 103%. Besides, the growth was 123% in the test on SNB-19 CNS; 96.4% in the test with U251 CNS; 95.3% in the test with PC-3 prostate; 101% in the test with SK-MEL-5 melanoma; 91.7% in the test with UACC-62 melanoma; 112% in the test on LOX IMVI melanoma. In the test on SK-MEL-28 melanoma, the growth was 110%.
On to `CCCCNCC(O)c1cc(-c2ccc(C(F)(F)F)cc2)nc(-c2ccc(C(F)(F)F)cc2)c1` (stereo unspecified), for which the growth with DU-145 prostate is 6.08% (active); in the test with K-562 leukemia it was -59.5% (active); in the test on MALME-3M melanoma it was -41.6% (active); in the test on MDA-MB-231 breast, -71.9% (active); in the test on RXF 393 renal it was -94.4% (active); in the test on SF-268 CNS it was -86% (active). Besides, the growth in the test with SF-539 CNS was -74.9% (active); in the test with UACC-257 melanoma, -70.3% (active); with M14 melanoma it was -79.7% (active); with HCT-15 colon it was -64.7% (active); in the test with HT29 colon, -77% (active); with SNB-75 CNS, -85% (active). The growth with SNB-19 CNS is -77.1% (active); in the test with U251 CNS, -92.1% (active); in the test with PC-3 prostate, -81.1% (active); in the test on SK-MEL-5 melanoma, -24.2% (active); in the test on UACC-62 melanoma, -83.4% (active); in the test with LOX IMVI melanoma it was -67.2% (active). Further, the growth with SK-MEL-28 melanoma is -85.3% (active).
